# Compound activity from PubChem.
# Shown are actives, neighbours in structure and some others; about 12% of the full set was active somewhere.
# CHX counter = Cycloheximide Counterscreen for Small Molecule Inhibitors of Shiga Toxin; cell reporter, cycloheximide protein synthesis inhibition counterscreen; max response, %; 300,000 compounds, 12% hits; AID 2314, 2010; in the data active = max response mostly above about 13%, no sharp cut-off; inactive = mostly below about 14%; also: read at 38.3 µM for the half of the compounds with a filed dose
# Shiga inhibitor = A qHTS for Small Molecule Inhibitors of Shiga Toxin. inhibition, % at 38.7 µM. AID 2315, 2010. 290,000 compounds, 9.2% hits. Vero cells, Shiga toxin protein synthesis inhibition reporter; in the data active = inhibition mostly above about 28%, no sharp cut-off; inactive = mostly below about 43%
# Lassa entry inh = qHTS for Inhibitors of binding or entry into cells for Lassa Virus. 300,000 compounds, 1.2% hits. AID 540256, 2011. Potency, µM (top dose mostly 37.9 µM), hits mostly inhibitors. Lassa virus pseudotype entry inhibition, cell reporter; calls by dose curve; tested in HEK293 cells; also: nearly all actives have a fitted effect of over 50% in size
# Marburg entry inh = qHTS for inhibitors of binding or entry into cells for Marburg Virus; Marburg virus pseudotyped entry inhibition, cell reporter; Potency, µM (titrated, usually from 37.8 µM), actives largely listed as inhibitors; 300,000 compounds, 1.8% hits; AID 540276, 2011; calls by dose curve; tested in HEK293 cells
# Numbers stand for hits; n = inactive; u = inconclusive; x = no result shown; ! = not active in a repeat.
SMILES,CHX counter,Shiga inhibitor,Lassa entry inh,Marburg entry inh
CCCC(=O)N/C(N)=N/c1nc2ccccc2o1,51,87,u,u
COc1cccc(NC(=O)Nc2cc(C(=O)O)ccc2N2CC3CC(C2)c2cccc(=O)n2C3)c1 (centres undefined),n,n,x,x
Cc1cnc(C(=O)OCC(=O)Nc2cc(S(=O)(=O)N3CCOCC3)ccc2Cl)cn1,x,x,n,n
COc1ccc(C)cc1NS(=O)(=O)c1cc(Br)cc2c1N(C(C)=O)C(C)C2 (centres undefined),x,x,n,n
O=C(COC(=O)/C=C/c1ccc(Cl)cc1Cl)NCc1ccco1,n,n,n,n
Cc1ccc(NC(=O)C2CCN(S(=O)(=O)c3ccc(N4CCCC4=O)cc3)CC2)cc1Cl,n,n,u,u
Cc1csc(C(=O)NN)c1N(C)C,32.3,73.9,x,x
Cc1cccc(OCC(=O)Nc2cccc(OCc3cc(=O)n4cccc(C)c4n3)c2)c1,x,x,n,x
CCOc1ccc2[nH]c3c(NCC(C)C)ncnc3c2c1,33,59,x,x
c1ccc2sc(NC3=NCN(C4CCCCCC4)CN3)nc2c1,n,n,n,u
COc1ccc(N=Cc2c(O)c3ccccc3n2C(C)=O)cc1,14.4,n,x,x
Cc1cccc(NC(=S)NC(C)CCc2ccccc2)c1 (centres undefined),n,n,n,u
Fc1cccc(F)c1CSc1nc2ccccc2[nH]1,37,111,u,u
O=C(Cc1ccccc1)N/N=C/c1cccc([N+](=O)[O-])c1,9.6,n,n,u
Cc1noc(C)c1-c1ccc2ncnc(NCc3ccco3)c2c1,n,n,x,x
COc1ccc(C(CC(=O)Nc2ccc(F)c(Cl)c2)N2Cc3ccccc3C2=O)cc1OC (centres undefined),x,x,n,x
COc1ccccc1OCCSc1ncnc2nc[nH]c12,n,n,n,n
C[C@@H]1COc2cc(N3CCCC3)ccc2S(=O)(=O)N1,x,x,n,x
CCCCCc1nnc(NC(=O)OCCC)s1,13.5,n,n,n
COC(=O)c1ccc(COc2ccc(/C=N/O)cc2)o1,n,n,x,x
O=c1c(O)c(-c2ccc(O)c(O)c2)oc2cc(O)cc(O)c12,30.1,n,u,u
O=C(CNC(=O)c1cccs1)NC1=NCCS1,41.9,21.1,u,n
CN(Cc1ccccc1)C(=S)NC(=O)C1CCCCC1,28,n,x,x
Cc1cccc(C(=O)OCC(=O)c2ccc3c(c2)OCO3)c1O,71,78,n,n
C/C(=N/NC(=O)c1ccc(Br)o1)c1cccs1,50,123,x,x
SMILES,CHX counter,Shiga inhibitor,Lassa entry inh,Marburg entry inh
Cc1ccc(S(=O)(=O)N(Cc2ccccc2)c2ccccc2C(=O)Nc2ccccc2C(=O)NCc2ccco2)cc1,31,55,n,16µM
COc1ccc(NC(=O)c2cc3ccccc3o2)cc1,39.2,93.9,n,u
CCNC(=O)OC1CNC(C#Cc2cc3ncnc(Nc4ccc(OCc5cccc(F)c5)c(Cl)c4)c3s2)C1 (centres undefined),x,x,7.9µM,x
CC(c1ccco1)N(C(=O)c1ccc(C(F)(F)F)cc1)c1ccccn1 (centres undefined),n,n,u,n
CCN(c1ccc(NC(=O)COC(=O)c2cccs2)cc1)C(C)C,37.8,n,n,n
O=C(Nc1cccnc1)c1cc(-c2ccc(Cl)cc2)on1,40,152,n,n
Cc1cc(=O)[nH]c(N=N/C(=N/Nc2ccc(O)cc2)c2ccccc2)n1,48.7,100.2,20µM,u
N=C1c2ccccc2CN1NC(=O)c1ccccc1,n,n,u,u
Cc1ccc(OCCCN2CCOCC2)c([N+](=O)[O-])c1,36,74,n,n
CCOc1ccc(C(C(=O)NC2CCCC2)N(Cc2ccccc2)C(=O)c2nsc(Cl)c2Cl)cc1 (centres undefined),15,n,x,x
CC(=O)c1cnc2cc(-c3ccccc3)nn2c1C,43.3,57.3,n,n
Cn1nnc2cc(C(=O)Nc3cccnc3)ccc21,n,n,n,n
O=C(NCc1ccc(Cl)cc1)c1cccc(NC(=O)c2ccccc2)c1,n,n,u,u
O=C1NCCN(C(=O)CCc2nnc(-c3ccsc3)o2)C1c1ccc(F)cc1 (centres undefined),n,n,n,n
CC(C)CO/N=C1/C[C@@H](O)[C@@H](O)[C@@H]2[C@@H]3C(=O)N(Cc4ccc5c(c4)OCO5)C(=O)[C@H]3CC[C@H]12,x,x,x,n
O=C1CCN(Cc2ccc(O)cc2)CCN1[C@H](CO)c1ccccc1,n,n,x,x
Cc1cnc(C(=O)Nc2ccc(C)c(S(=O)(=O)N(C)C)c2)cn1,n,n,n,n
O=C(N/N=C/c1ccc(O)c(O)c1)NC12CC3CC(CC(C3)C1)C2,n,n,u,u
O=C(Nc1ccc(C(=O)NC2CCCCC2)cc1)c1cccnc1,n,n,n,n
O=C(/C=C/c1ccccc1Cl)c1ccccc(=O)c1O,65,89,u,u
Cc1ccc(NC(=O)C(Nc2cccc(C)c2)c2ccccc2)cc1 (centres undefined),22,n,n,u
COc1ccc(NC(=O)CCS(=O)(=O)c2ccc3c(c2)CCN3C(C)=O)cc1,n,n,x,x
CCc1ccc(NC(=O)c2cnccn2)cc1,38.2,55.3,u,u
O=C(NCC1CCCCC1)c1ccc(F)cc1Cl,57.0,89.0,u,n
CCCn1nnc(NC(=O)c2cccc(OCC(C)C)c2)n1,39,71,n,n
SMILES,CHX counter,Shiga inhibitor,Lassa entry inh,Marburg entry inh
CCCOc1ccc(S(=O)(=O)NNC(=O)c2cc3ccccc3o2)cc1,13.6,n,x,n
O=C(c1ccccc1)C1NC1c1ccccc1 (centres undefined),61,47,n,n
COc1ccccc1/C=C1/SC(=S)N(CCC(=O)Nc2cccnc2)C1=O,36,10,x,x
O=C(CSc1ncnc2nc[nH]c12)c1ccc([N+](=O)[O-])cc1,n,n,n,u
Cn1ccc(C(=O)N/N=C/c2ccccc2[N+](=O)[O-])n1,40,100,n,u
CN(Cc1nc(-c2ccccn2)no1)S(=O)(=O)c1ccc(Br)cc1,n,n,n,n
Cc1c(C(=O)NCCC2=CCCCC2)oc2ccc(S(=O)(=O)N3CCOCC3)cc12,n,n,8.2µM,u
Nc1ccc(/C=C/c2ccc3ncccc3c2)cc1,37.7,84.9,x,x
O=C(Cn1nnc(-c2ccc(N3CCOCC3)cc2)n1)OC1CCCCC1,n,n,u,n
CCOc1cccc(/C=N/NC(=O)c2cc(C3CC3)[nH]n2)c1O,18,n,x,x
O=C(Nc1ccc(Cl)cc1C(F)(F)F)C(Sc1nnc(-c2cccs2)o1)c1ccccc1 (centres undefined),29,89,n,u
COc1cc2ccccc2cc1C(=O)N(CCN(C)C)c1nc2c(OC)ccc(OC)c2s1,n,n,u,u
O=C(Nc1ccon1)c1cc2c(s1)CCCC2,35.1,63.7,n,u
CC(CNC(=O)c1ccccc1Cl)c1ccccc1 (centres undefined),33.6,36.4,x,x
COc1ccc(-c2nc(C)ncc2-c2ccccc2)c(O)c1,n,n,x,x
Oc1[nH]c2ccccc2c1N=Nc1nncc2ccccc12,35,60,x,x
